Data taken from PubChem BioAssay (NCI).
Values joined by “and” are separate entries in the source; they are usually repeats but may differ in a detail not shown here. Identical values can stand only once. About 83,000 compounds went through this panel and 20% of them were active in at least one assay; those are over-represented in the sample as a whole.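 Assay: single dose, 48 h. Readout: percent growth (0 = no net growth; negative = cell death). Active: <10.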 Active and inactive are the calls of the source.

These compounds were tested on MDA-MB-468 breast (assay: NCI-60 one-dose screen, 48 h (100 = growth as untreated, 0 = no growth, -100 = all killed)). Settings: 10 µM unless noted.

Row | Structure (SMILES) | growth
1 | C#CCSc1nnnn1-c1ccccc1 | 22.3% (inactive)
2 | Cc1c(Cc2ccccc2)c(=O)oc2c(C)c(OCc3n[nH]c(=S)o3)ccc12 | 77.7% (inactive)
3 | C#CCOc1ccc(C(Nc2ccc(OC)cc2)c2nnnn2C2CCCCC2)cc1 (stereo not drawn) | 101% (inactive)
4 | Nc1c(C(=O)Nc2ccccn2)sc2nc3c(cc12)CCCC3 | 43.8% (inactive)
5 | Cc1ccc2c3c(cccc13)-c1ccccc1C2=O | 97% (inactive)
6 | S=C(Cc1ccc2c(c1)CCCC2)N1CCOCC1 | 105% (inactive)
7 | Cc1ccc(-c2c3c(N)c4c(nc3nc3c2c(C)nn3-c2ccccc2)CCC4)cc1 | 53% (inactive)
8 | COc1ccc(/C=C/C(=O)O)cc1OC | 99.5% (inactive) and 102% (inactive)
